In ChEMBL document CHEMBL1157539, “Thousands of chemical starting points for antimalarial lead identification” (Nature, 2010):

Experiments:
Format in all cases: functional
Plasmodium falciparum [1] = assay: GSK_TCMDC: Inhibition of Plasmodium falciparum 3D7 in whole red blood cells, using parasite LDH activity as an index of growth. Test compounds present at 2uM
Plasmodium falciparum [2] = assay: GSK_TCMDC: Inhibition of Plasmodium falciparum Dd2 in whole red blood cells, using parasite LDH activity as an index of growth. Test compounds present at 2uM
HepG2 = assay: GSK_TCMDC: Percent inhibition of human HepG2 cell line. Test compounds present at 10uM.

| Structure (SMILES) | Inhibition (Plasmodium falciparum [1]) [%] | Inhibition (Plasmodium falciparum [2]) [%] | Inhibition (HepG2) [%] |
| --- | --- | --- | --- |
| Cc1cc(Cl)c(S(=O)(=O)NC2CCCC2)cc1OCC(=O)NC1CCCCC1 | 97 | 91 | 19 |
| Cc1cc(C(=O)CN2C(=O)NC3(CCOc4ccccc43)C2=O)c(C)n1Cc1ccc(F)cc1 (stereo unspecified) | 95 | 84 | 1 |
| Cl.Oc1cccc(Nc2ccnc3cc(-c4ccncc4)ccc23)c1 | 100 | 99 | 8 |
| COc1cc2c(cc1CCNCCCCNCCc1cc3c(cc1OC)CCCC3)CCCC2.CS(=O)(=O)O | 100 | 36 | 100 |
| COc1ccc(N2CCN(CCCCNC(=O)c3ccc(NC(=O)c4ccc(OC(F)(F)F)cc4)cc3)CC2)c(OC)c1 | 100 | 90 | 36 |
| COc1ccc(NC(=O)c2ccc(-c3nc(-c4cccc(C(F)(F)F)c4)cs3)cc2)cc1N1CCN(C)CC1 | 98 | 59 | 29 |
| Cn1c(Nc2cc(C(C)(C)C)on2)nc2cc(Nc3ccnc(Nc4cccc(S(=O)(=O)N5CCOCC5)c4)n3)ccc21 | 100 | 96 | 32 |
| Cc1ccc(F)c(OCC2CCN(c3ncc(C(=O)NC4CC4)cc3Cl)CC2)c1 | 96 | 95 | 9 |
| COc1ccc(CCCN2C(=O)C(c3ccccc3)(c3ccccc3)N=C2N)cc1.O=C(O)C(F)(F)F | 94 | 76 | 21 |
| OCc1c(Cl)cc(Cl)cc1CNCCCNc1nc2ccccc2[nH]1 | 100 | 2 | 0 |
| O=C(CNC(=O)c1ccc(O)cc1)Nc1cccc(-c2cccc(-c3nc4cc(C(F)(F)F)ccc4[nH]3)c2)c1 | 96 | 28 | 63 |
| CC(=O)NCCNc1nccc(N2CCc3ncnc(Nc4ccc(OCc5ccccn5)c(Cl)c4)c3C2)n1 | 99 | 99 | 0 |
| Cc1ccc(-n2ncc(C(=O)Nc3cc(Cl)cc(Cl)c3)c2C2CCNCC2)cc1C.Cl | 100 | 77 | 65 |
| CCC(C)(C)c1ccc(OCC(O)CN2CCCCC2)c(C(C)(C)CC)c1 (stereo unspecified) | 91 | 26 | 14 |
| Cc1c(N)ccc2[nH]c(-c3ccc(N)cc3)nc12 | 97 | 40 | 0 |
| O=C(O)C(F)(F)F.OCC1CCN(Cc2cccc(-c3ccc(-c4nc5cc(F)ccc5[nH]4)cc3)c2)CC1 | 100 | 86 | 11 |
| CN(CCN)Cc1cccc(-c2cccc(-c3nc4cc(C(F)(F)F)ccc4[nH]3)c2)c1.O=C(O)C(F)(F)F | 99 | 98 | 22 |
| O=C(Nc1ccc(F)c(F)c1)c1ccc(CN2CCCN(Cc3cccc(F)c3)CC2)cc1.O=C(O)C(F)(F)F | 83 | 12 | 51 |
| COc1ccc(CNCCCCCNCc2ccc(Cl)c(Cl)c2)cc1Cl | 98 | 43 | 42 |
| O=C(O)C(F)(F)F.c1ccc(-n2ncc(CNCc3ccc(-c4ccc(-c5nc6ccccc6[nH]5)s4)cc3)n2)cc1 | 93 | 46 | 27 |
| COc1ccc(CON2C(=N)N=C(N)NC2(C)C)cc1OC.Cl | 96 | 97 | 68 |
| CCCc1cc(C(=O)N[C@@H](Cc2ccccc2)[C@H](O)CNC2CCOCC2)c(F)c(N2CCCCS2(=O)=O)c1 | 97 | 97 | 0 |
| CN1CCCC(CN2CCN(Cc3ccc(-c4ccc(-c5nc6cc(F)ccc6[nH]5)s4)cc3)CC2)C1.O=C(O)C(F)(F)F (stereo unspecified) | 100 | 100 | 73 |
| Cc1ccc(Cn2ncc(N3CCNCC3)c(Cl)c2=O)cc1NC(=O)Nc1ccc(-c2ccccc2)cc1.O=C(O)C(F)(F)F | 90 | 30 | 56 |
| Cc1nc(C)c(-c2ccc(Br)cc2)c(O)c1Br | 98 | 95 | 9 |
| O=C(O)C(F)(F)F.OC1CCCN(Cc2ccc(-c3ccc(-c4nc5cc(F)ccc5[nH]4)cc3)cc2)C1 (stereo unspecified) | 100 | 79 | 55 |
| Cc1cc(CN2CCC(Nc3ncc(-c4ccsc4)c4nc(C(F)(F)F)ccc34)CC2)no1.Cl | 81 | 67 | 8 |
